# Measured values published in PubChem BioAssay (NCATS).
# Inconclusive results are not listed. Entries that show only a call come without a potency. The source made the active and inactive calls. Unless noted, calls come from the whole dose curve; as a rule, active = well fitted curve in the direction sought with a large enough effect; inconclusive = small, poorly fitted or top-dose-only effect, or another doubt; inactive = no such curve, though single readings can be large; an effect the other way counts as inactive or inconclusive.
# What was measured:
# [1] = Cell Viability - LYMP2-006 (AID 978); note: series mostly up to about 92 µM; nearly all actives have a fitted effect of over 60% in size
# How it was run: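 In this cytotoxicity screen, the human lymphoblastoid line grew in complete medium with test compounds for 24 hr at 37 C. Cellular ATP served as the viability signal.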
# [2] = qHTS assay for small molecule antagonists of peroxisome proliferator-activated receptor delta signaling (AID 588535); settings: HEK293T PPARd-UAS-bla, beta-lactamase FRET ratio, 18 h; 460 nm channel;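 note: cells co-treated with a PPAR-delta agonist as stimulator during compound exposure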
# How it was run: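 Reporter: UAS-bla under PPAR-delta response element, HEK293T host. Medium: 2% charcoal/dextran FBS. Dosing: titration, 18 hrs, 37 C. Detection: CCF4, 2 hrs RT, 405 ex/460 and 530 em.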
# [3] = target: Nuclear receptor ROR-gamma (Homo sapiens) (UniProt P51449); assay: qHTS assay for small molecule antagonists of the retinoid-related orphan receptor gamma (ROR-gamma) signaling pathway (AID 651802);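 note: CHO cells with doxycycline-induced ROR-gamma expression; luciferase reporter luminescence driven by ROR response element; series mostly up to about 92 µM; nearly all actives have a fitted effect of over 60% in size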
# How it was run: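 CHO, TET-inducible ROR + RORE-LUC reporter, 1536-well qHTS. Compound pinned, doxycycline added, 16hr 37C/5% CO2. ONE-Glo, 30 min RT, luminescence; signal drop scored as antagonism.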
# [4] = Cell Viability - LYMP2-015 (AID 971); note: nearly all actives have a fitted effect of over 55% in size
# How it was run: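 Luminescent ATP read-out (CellTiter-Glo) served as the viability measure after lymphoblastoid cells were exposed to compounds for 24 hours at 37 C. Concentration-response data were fitted with the Hill equation to give AC50.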
# [5] = Cell Viability - LYMP2-026 (AID 989); note: nearly all actives have a fitted effect of over 50% in size
# How it was run: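 Luminescent ATP signal (CellTiter-Glo, 30 min room temperature) measures viable lymphoblastoid cells after 24 hr compound treatment at 37 C. Decreased ATP reflects acute toxicity; AC50 values come from Hill-equation modeling.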
# [6] = qHTS assay to identify small molecules that stimulate interleukin-8 (IL-8) secretion (AID 651758; active = well fitted activation curve with a large enough effect in the signal ratio; the % refers to the signal ratio)
# How it was run: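 THP-1, 2000 cells/well; cpd 16 h, 37 C; add cryptate + XL665 anti-IL-8 Abs; RT 1-3 h; TR-FRET read.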
# [7] = target: Peroxisome proliferator-activated receptor gamma (Homo sapiens) (UniProt P37231); assay: qHTS assay for small molecule antagonists of peroxisome proliferator-activated receptor gamma signaling (AID 588537; active = well fitted inhibition curve with a large enough effect in the signal ratio, with a control signal flat, not every such curve was filed as active; the % refers to the signal ratio;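 note: reporter cells co-stimulated with 50 nM rosiglitazone agonist during compound treatment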)
# How it was run: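 We seeded GeneBLAzer HEK293 reporter cells at 3000 per well, allowed 6-6.5 h attachment at 37 C, then co-treated with test compound titrations and 50 nM rosiglitazone overnight (16 h). Inhibition was quantified from 460/530 nm emission ratios.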
# Nuclear receptor ROR-gamma (Homo sapiens), sequence (P51449 whole entry, looked up): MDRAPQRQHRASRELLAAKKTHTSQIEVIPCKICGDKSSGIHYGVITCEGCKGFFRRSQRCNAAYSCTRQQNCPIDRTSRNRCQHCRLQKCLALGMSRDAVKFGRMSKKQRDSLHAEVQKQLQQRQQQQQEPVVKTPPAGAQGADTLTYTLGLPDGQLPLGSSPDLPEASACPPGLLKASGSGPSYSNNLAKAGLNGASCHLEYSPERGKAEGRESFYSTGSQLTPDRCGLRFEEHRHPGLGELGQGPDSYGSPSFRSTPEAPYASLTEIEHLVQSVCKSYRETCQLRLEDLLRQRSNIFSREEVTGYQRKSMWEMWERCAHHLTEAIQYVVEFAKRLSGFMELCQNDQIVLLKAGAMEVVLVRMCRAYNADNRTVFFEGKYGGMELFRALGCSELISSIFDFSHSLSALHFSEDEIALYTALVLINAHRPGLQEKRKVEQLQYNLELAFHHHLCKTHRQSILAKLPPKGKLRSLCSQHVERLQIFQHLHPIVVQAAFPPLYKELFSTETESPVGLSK
# Peroxisome proliferator-activated receptor gamma (Homo sapiens), sequence (P37231 whole entry, looked up): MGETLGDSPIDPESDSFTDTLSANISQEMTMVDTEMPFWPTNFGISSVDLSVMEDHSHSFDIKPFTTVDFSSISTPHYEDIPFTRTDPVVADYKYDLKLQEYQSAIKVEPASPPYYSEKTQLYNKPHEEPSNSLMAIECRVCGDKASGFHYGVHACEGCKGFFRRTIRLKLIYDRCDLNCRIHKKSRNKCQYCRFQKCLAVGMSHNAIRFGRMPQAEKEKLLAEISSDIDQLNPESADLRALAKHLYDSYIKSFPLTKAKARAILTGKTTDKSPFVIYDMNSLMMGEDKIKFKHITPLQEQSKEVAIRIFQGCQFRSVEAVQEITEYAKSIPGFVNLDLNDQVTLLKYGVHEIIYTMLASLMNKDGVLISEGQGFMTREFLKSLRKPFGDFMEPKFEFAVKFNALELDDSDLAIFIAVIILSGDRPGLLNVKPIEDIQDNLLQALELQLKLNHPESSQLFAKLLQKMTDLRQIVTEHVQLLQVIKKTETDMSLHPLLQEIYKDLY
smiles,measurement,setting,value
C(CCOCC1CO1)COCC1CO1 (configuration not stated),Potency,[1],inactive
same,max response,[2],-10%
same,Potency,[3],inactive
CCCCCc1cc(O)cc(O)c1,Potency,[4],inactive
same,Potency,[5],inactive
same,Potency,[6],inactive
c1ccoc1,Potency,[7],inactive
